This passage reports outcome and AC50 results from PubChem BioAssay (EPA / NIEHS).

A word on the AC50: it is the concentration giving half of the maximal activity seen.

Results filed as inconclusive are left out. Calls of active or inactive are those of the source. The calls were made as follows, unless noted: active = hit-call score of the fitted dose curve at least 0.9, where 1 is the maximum; inactive = score below 0.9.

Assay [1] deals with Hepatocyte nuclear factor 4-alpha (Homo sapiens) (UniProt P41235). Nature of the assay: ATG_HNF4a_TRANS: Attagene TRANS-FACTORIAL HepG2 Assay for human Hepatocyte Nuclear Factor 4 alpha (HNF4a) (AID 2282982; active = hit-call score of the fitted dose curve at least 0.9, where 1 is the maximum). The following applies: HepG2 HNF4a transactivation reporter, mRNA readout. The gist of the method: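 Using HepG2 liver cells transfected with GAL4-UAS reporter units, chemical-induced mRNA increases were assessed after 24 hours. Fluorescent RT-PCR fragments were separated by capillary electrophoresis and compared with DMSO negative controls.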

Assay [2] in a line: ATG_M_06_TRANS: Attagene TRANS-FACTORIAL HepG2 Assay for M06 Transcription Factor (Internal Marker) (AID 2282983; active = hit-call score of the fitted dose curve at least 0.9, where 1 is the maximum). The following applies: HepG2 Attagene TRANS M06 internal marker reporter. The gist of the method: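 Background control endpoint: reporter mRNA from transiently transfected HepG2 after 24 h dosing, detected by RT-PCR with capillary electrophoresis fluorescence. Analysed for gain versus DMSO.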

The target of assay [3] is Nuclear receptor subfamily 4 group A member 2 (Homo sapiens) (UniProt P43354). The experiment in a line: ATG_NURR1_TRANS: Attagene TRANS-FACTORIAL HepG2 Assay for human Nuclear Receptor Related Protein 1 (NURR1) (AID 2282985; active = hit-call score of the fitted dose curve at least 0.9, where 1 is the maximum). The following applies: HepG2 Attagene TRANS reporter, mRNA readout. A digest of the protocol:
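Chimeric NR-Gal4 proteins were expressed in human HepG2 cells bearing GAL4-UAS reporter units, and induced reporter mRNA was quantified 24 h post-dosing by RT-PCR and capillary electrophoresis.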

The target of assay [4] is Transcriptional activator Myb (Homo sapiens) (UniProt P10242). Nature of the assay: ATG_Myb_CIS: Attagene CIS-FACTORIAL HepG2 Assay for human Myeloblastosis (Myb) Proto-Oncogene Transcription Factor (AID 2282986). As to conditions: HepG2 Attagene CIS-FACTORIAL Myb reporter transcription; actives raise or lower the signal. The gist of the method:
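Reporter mRNA is quantified by RT-PCR and capillary electrophoresis 24 h after dosing HepG2 cells transfected with cis-regulated reporter units, which track endogenous transcription factor activity. Gain and loss of signal are fitted versus DMSO baseline.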

Assay [5] addresses Nuclear respiratory factor 1 (Homo sapiens) (UniProt Q16656). Nature of the assay: ATG_NRF1_CIS: Attagene CIS-FACTORIAL HepG2 Assay for human Nuclear Respiratory Factor 1 (NRF1) Orphan Gene (AID 2282987). The following applies: HepG2 NRF1 cis-element reporter, Attagene multiplex; actives raise or lower the signal. A digest of the protocol: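 Endogenous NRF1-driven reporter transcription in transfected HepG2 cells after 24 h treatment. Readout: RT-PCR products, 6-FAM labelled and resolved by capillary electrophoresis; changes fitted both directions relative to DMSO.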

Assay [6] can be described thus: ATG_NFI_CIS: Attagene CIS-FACTORIAL HepG2 Assay for human Nuclear Factor I (NFI) (AID 2282989). The following applies: HepG2 cis-regulatory reporter, NFI response element transcription; actives raise or lower the signal. A digest of the protocol: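 HepG2, transient MRTU, 24 h exposure; RNA→cDNA→PCR→FAM label→HpaI→CE fluorescence. Bidirectional fit, DMSO = baseline.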

Assay [7] addresses Myc proto-oncogene protein (Homo sapiens) (UniProt P01106). The experiment in a line: ATG_Myc_CIS: Attagene CIS-FACTORIAL HepG2 Assay for human Myelocytomatosis (Myc) Proto-Oncogene Transcription Factor (AID 2282990). The following applies: HepG2, Attagene cis-reporter transcription factor activity; actives raise or lower the signal. A digest of the protocol:
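DMSO-normalised, bidirectionally fitted reporter mRNA signal. HepG2 cells transfected with cis reporter constructs, treated 24 h; transcripts detected by RT-PCR, 6-FAM primer extension and CE.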

Assay [8] in a line: ATG_NF_kB_CIS: Attagene CIS-FACTORIAL HepG2 Assay for human Nuclear Factor Kappa B (NF-kB) (AID 2282991). The following applies: HepG2 Attagene cis-factorial NF-kB reporter mRNA; actives raise or lower the signal. The gist of the method:
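Readout is reporter transcript level, gain or loss versus DMSO, measured 24 h post-dose via RT-PCR, fluorescent labelling and capillary electrophoresis. Human HepG2 liver cells carried transiently transfected CIS reporter constructs reflecting endogenous factors.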

Assay [9] is described as follows: ATG_NRF2_ARE_CIS: Attagene CIS-FACTORIAL HepG2 Assay for human Nuclear Factor Erythroid 2 Related Factor 2 (NFR2) response to Antioxidant Response Elements (ARE) (AID 2282992).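 As to AC50: reporter mRNA level measured by RT-PCR and capillary electrophoresis fluorescence.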 As to conditions: HepG2 Attagene ARE/NRF2 reporter, transcription factor activity; actives raise or lower the signal. A digest of the protocol:
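Readout: reporter mRNA quantified by RT-PCR plus FAM-labelled primer extension, HpaI digestion and capillary electrophoresis, 24 h after dosing transfected HepG2 cells. Gain or loss of signal is fitted bidirectionally against DMSO baseline.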

Assay [10] can be described thus: ATG_Oct_MLP_CIS: Attagene CIS-FACTORIAL HepG2 Assay for human Octamer-Binding Transcription Factor (Oct) (AID 2282993). The following applies: HepG2 Attagene cis-factorial Oct reporter, mRNA; actives raise or lower the signal. A digest of the protocol:
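Multiplexed cis-reporter assay in human liver HepG2 cells, 24 h incubation. Reporter RNA amplified and labelled, then resolved by capillary electrophoresis; DMSO serves as negative control and baseline.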

For assay [11], the target named is Cellular tumor antigen p53 (Homo sapiens) (UniProt P04637). The experiment in a line: ATG_p53_CIS: Attagene CIS-FACTORIAL HepG2 Assay for human p53 Transcription Factor (AID 2282994). As to conditions: HepG2 p53 cis-element reporter, Attagene mRNA; actives raise or lower the signal. A digest of the protocol: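 Read-out: reporter mRNA by RT-PCR plus capillary electrophoresis with fluorescence detection. Human HepG2 liver cells carried transfected multi-reporter cis-element constructs, dosed 24 h. Gain or loss of signal fitted bidirectionally against DMSO control.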

The target in assay [12] is human Peroxisome Proliferator-activated Receptor alpha (PPARa), PPARA (gene 5465) (UniProt Q07869). The experiment in a line: ATG_PPARa_TRANS: Attagene TRANS-FACTORIAL HepG2 Assay for human Peroxisome Proliferator-activated Receptor alpha (PPARa) (AID 2283001; active = hit-call score of the fitted dose curve at least 0.9, where 1 is the maximum). A digest of the protocol:
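Exposure: 24 h, transiently transfected HepG2 cells. Endpoint: GAL4-UAS reporter mRNA, RT-PCR with capillary electrophoresis fluorescence. Baseline: DMSO; increases fitted.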

Assay [13] addresses human Peroxisome Proliferator-activated Receptor delta (PPARd), PPARD (gene 5467) (UniProt Q03181). The experiment in a line: ATG_PPARd_TRANS: Attagene TRANS-FACTORIAL HepG2 Assay for human Peroxisome Proliferator-activated Receptor delta (PPARd) (AID 2283002; active = hit-call score of the fitted dose curve at least 0.9, where 1 is the maximum). The gist of the method: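 Measured quantity: GAL4-UAS reporter transcript induction in HepG2 after 24 h chemical dosing, with NR-Gal4 chimeras supplied by transient transfection. Detection by RT-PCR and capillary electrophoresis; upward fit against DMSO.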

A short description of assay [14]: ATG_M_32_TRANS: Attagene TRANS-FACTORIAL HepG2 Assay for M32 Transcription Factor (Internal Marker) (AID 2282984; active = hit-call score of the fitted dose curve at least 0.9, where 1 is the maximum;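 also: transcript level of a background control reporter unit measured by RT-PCR and capillary electrophoresis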). The following applies: HepG2 Attagene TRANS M32 internal marker reporter. The gist of the method:
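Fluorescence-detected mRNA induction, HepG2 liver cells, 24 h after dosing. Multiple GAL4-UAS reporter units introduced by transient transfection; background-control endpoint analysed for gain of signal against DMSO.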

Assay [15] in a line: BSK_3C_TissueFactor: BioMAP Diversity Plus: 3C Assay for Tissue Factor Biomarker Activity (AID 2282997). As to conditions: BioMAP 3C HUVEC, tissue factor biomarker readout; actives raise or lower the signal. The gist of the method:
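After a 24 h chemical exposure of primary human umbilical vein endothelial cells, Tissue Factor levels were quantified by ELISA.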

The nature of assay [16]: BSK_3C_uPAR: BioMAP Diversity Plus: 3C Assay for Urokinase-type plasminogen activator receptor (uPAR) Biomarker Activity (AID 2282998). The following applies: BioMAP 3C HUVEC, uPAR biomarker ELISA; actives raise or lower the signal. A digest of the protocol: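 Dose primary human umbilical vein endothelial cells, incubate 24 h, measure cell-surface uPAR by ELISA, then fit the signal in both directions against the DMSO negative control.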
(In general: In an ELISA, binding on a coated surface is turned into a signal by an enzyme label.)

Assay [17] in a line: BSK_3C_VCAM1: BioMAP Diversity Plus: 3C Assay for Vascular cell adhesion molecule 1 (VCAM1) Biomarker Activity (AID 2282999). The following applies: BioMAP 3C HUVEC, VCAM1 ELISA, cytokine-stimulated; actives raise or lower the signal. The gist of the method: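 Vascular primary endothelium (human umbilical vein) was exposed to chemicals and assayed 24 h later. VCAM-1 levels came from ELISA, with DMSO serving as baseline for bidirectional fitting.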

Assay [18] can be described thus: BSK_4H_Eotaxin3: BioMAP Diversity Plus: 4H Assay for Eotaxin 3 Biomarker Activity (AID 2283000).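 As to outcome: CCL26 protein level quantified by ELISA in parallel with SRB cytotoxicity check.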 As to conditions: primary human endothelial cells (HUVEC); actives raise or lower the signal. A digest of the protocol: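 Chemicals were added to human umbilical vein endothelium cultures, and Eotaxin-3 was quantified by ELISA at 24 h. Values were derived by bidirectional fitting with DMSO serving as negative control and activity baseline.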

Read-out in assay [19]: Intercellular Adhesion Molecule 1 (ICAM1), ICAM1 (gene 3383)
The experiment in a line: BSK_3C_ICAM1: BioMAP Diversity Plus: 3C Assay for Intercellular Adhesion Molecule 1 (ICAM1) Biomarker Activity (AID 2283003). As to conditions: primary human endothelial cells (HUVEC); actives raise or lower the signal. The gist of the method: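 Using DMSO as baseline, bidirectional curve fitting was applied to ICAM-1 ELISA signals from HUVEC in the 3C system, measured 24 h after compound addition.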

human Peroxisome Proliferator-activated Receptor alpha (PPARa), PPARA (gene 5465), sequence (Q07869 whole entry, looked up, the tested form may be a part): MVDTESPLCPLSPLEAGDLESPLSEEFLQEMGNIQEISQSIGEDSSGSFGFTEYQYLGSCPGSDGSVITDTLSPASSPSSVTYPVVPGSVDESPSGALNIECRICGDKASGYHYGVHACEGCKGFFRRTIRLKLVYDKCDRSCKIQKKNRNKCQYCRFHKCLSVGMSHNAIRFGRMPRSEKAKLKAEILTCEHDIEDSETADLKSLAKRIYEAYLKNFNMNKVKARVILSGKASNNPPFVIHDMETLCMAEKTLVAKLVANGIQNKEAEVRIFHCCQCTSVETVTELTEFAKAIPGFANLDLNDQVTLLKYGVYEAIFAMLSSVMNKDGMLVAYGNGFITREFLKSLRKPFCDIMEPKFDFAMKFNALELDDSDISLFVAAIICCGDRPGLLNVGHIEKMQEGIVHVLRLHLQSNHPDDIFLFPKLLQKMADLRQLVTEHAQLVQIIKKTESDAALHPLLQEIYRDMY
Nuclear respiratory factor 1 (Homo sapiens), sequence (Q16656 whole entry, looked up): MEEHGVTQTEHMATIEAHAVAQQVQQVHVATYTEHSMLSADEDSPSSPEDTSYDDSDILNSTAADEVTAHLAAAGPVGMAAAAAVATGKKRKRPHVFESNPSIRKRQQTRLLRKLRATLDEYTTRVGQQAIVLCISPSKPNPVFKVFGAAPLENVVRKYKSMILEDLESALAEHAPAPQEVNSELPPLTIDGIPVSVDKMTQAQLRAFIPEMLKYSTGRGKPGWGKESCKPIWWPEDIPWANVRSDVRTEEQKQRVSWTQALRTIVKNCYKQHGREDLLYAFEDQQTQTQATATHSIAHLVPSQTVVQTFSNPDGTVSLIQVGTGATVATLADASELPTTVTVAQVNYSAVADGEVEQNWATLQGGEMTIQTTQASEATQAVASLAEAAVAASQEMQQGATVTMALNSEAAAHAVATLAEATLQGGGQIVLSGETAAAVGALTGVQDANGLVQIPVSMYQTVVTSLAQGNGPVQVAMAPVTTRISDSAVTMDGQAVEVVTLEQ
Myc proto-oncogene protein (Homo sapiens), sequence (P01106 whole entry, looked up): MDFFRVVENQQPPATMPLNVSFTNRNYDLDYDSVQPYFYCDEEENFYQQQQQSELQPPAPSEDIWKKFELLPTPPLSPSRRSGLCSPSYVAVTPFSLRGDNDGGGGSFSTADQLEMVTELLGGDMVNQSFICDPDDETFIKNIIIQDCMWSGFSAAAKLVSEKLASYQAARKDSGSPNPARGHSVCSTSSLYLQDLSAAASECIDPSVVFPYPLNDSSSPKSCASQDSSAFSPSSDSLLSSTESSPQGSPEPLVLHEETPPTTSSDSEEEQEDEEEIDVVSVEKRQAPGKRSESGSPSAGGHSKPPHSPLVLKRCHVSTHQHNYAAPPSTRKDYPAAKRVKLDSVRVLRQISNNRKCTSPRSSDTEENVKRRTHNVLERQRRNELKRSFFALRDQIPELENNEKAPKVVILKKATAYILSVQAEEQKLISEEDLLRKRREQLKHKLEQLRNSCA
Cellular tumor antigen p53 (Homo sapiens), sequence (P04637 whole entry, looked up): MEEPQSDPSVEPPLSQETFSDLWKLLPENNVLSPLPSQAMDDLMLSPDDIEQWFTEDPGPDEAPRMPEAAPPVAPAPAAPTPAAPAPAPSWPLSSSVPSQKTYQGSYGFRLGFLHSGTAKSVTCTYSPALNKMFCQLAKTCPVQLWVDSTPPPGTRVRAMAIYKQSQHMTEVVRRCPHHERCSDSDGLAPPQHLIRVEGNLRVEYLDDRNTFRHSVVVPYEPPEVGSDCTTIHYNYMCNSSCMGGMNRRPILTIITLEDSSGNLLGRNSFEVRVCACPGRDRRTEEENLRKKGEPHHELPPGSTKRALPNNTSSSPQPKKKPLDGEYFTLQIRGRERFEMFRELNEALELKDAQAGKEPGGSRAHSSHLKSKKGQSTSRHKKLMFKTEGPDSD
Hepatocyte nuclear factor 4-alpha (Homo sapiens), sequence (P41235 whole entry, looked up, the tested form may be a part): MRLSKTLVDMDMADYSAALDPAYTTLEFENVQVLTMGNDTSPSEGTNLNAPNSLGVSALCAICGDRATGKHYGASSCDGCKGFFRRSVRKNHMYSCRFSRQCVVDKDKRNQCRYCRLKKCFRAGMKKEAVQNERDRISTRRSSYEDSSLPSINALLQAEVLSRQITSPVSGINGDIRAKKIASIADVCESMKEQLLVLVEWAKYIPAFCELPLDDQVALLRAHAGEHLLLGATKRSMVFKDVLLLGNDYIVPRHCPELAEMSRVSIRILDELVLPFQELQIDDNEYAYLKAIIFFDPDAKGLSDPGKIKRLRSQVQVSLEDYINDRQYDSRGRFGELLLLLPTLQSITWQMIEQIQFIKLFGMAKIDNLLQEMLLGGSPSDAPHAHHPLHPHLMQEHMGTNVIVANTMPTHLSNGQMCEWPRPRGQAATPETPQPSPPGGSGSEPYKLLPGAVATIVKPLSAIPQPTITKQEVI
Transcriptional activator Myb (Homo sapiens), sequence (P10242 whole entry, looked up): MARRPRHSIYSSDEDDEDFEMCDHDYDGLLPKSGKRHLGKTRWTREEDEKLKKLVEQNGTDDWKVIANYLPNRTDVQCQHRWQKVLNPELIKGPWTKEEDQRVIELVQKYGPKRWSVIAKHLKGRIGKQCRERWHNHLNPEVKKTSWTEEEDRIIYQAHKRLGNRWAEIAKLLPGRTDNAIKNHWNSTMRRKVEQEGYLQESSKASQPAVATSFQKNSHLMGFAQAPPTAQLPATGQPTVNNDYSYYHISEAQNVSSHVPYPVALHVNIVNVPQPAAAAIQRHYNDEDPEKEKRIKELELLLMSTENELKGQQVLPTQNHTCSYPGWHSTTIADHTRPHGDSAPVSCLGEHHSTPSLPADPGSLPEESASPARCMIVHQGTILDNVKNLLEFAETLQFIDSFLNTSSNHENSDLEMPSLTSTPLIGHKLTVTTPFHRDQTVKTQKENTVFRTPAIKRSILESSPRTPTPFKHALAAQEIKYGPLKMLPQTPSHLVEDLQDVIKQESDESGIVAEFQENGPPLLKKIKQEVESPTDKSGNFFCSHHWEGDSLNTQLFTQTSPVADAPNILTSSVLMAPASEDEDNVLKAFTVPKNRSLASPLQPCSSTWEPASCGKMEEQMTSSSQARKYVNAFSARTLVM
Nuclear receptor subfamily 4 group A member 2 (Homo sapiens), sequence (P43354 whole entry, looked up, the tested form may be a part): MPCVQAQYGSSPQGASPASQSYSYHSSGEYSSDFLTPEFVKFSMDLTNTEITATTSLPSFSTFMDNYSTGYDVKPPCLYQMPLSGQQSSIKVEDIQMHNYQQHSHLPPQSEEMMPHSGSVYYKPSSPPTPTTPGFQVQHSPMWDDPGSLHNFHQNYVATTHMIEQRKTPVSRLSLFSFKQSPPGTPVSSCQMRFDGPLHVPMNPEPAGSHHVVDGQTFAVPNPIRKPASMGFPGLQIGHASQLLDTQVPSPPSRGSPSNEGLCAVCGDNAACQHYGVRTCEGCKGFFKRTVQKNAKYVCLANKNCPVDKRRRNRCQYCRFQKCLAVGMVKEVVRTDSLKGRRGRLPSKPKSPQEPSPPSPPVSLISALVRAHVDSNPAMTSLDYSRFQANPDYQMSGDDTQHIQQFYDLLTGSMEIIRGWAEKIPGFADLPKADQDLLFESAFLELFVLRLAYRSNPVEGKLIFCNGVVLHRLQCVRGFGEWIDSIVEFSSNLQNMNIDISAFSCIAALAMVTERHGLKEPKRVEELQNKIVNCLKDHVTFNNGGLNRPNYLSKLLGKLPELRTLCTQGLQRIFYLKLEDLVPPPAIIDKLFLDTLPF
human Peroxisome Proliferator-activated Receptor delta (PPARd), PPARD (gene 5467), sequence (Q03181 whole entry, looked up, the tested form may be a part): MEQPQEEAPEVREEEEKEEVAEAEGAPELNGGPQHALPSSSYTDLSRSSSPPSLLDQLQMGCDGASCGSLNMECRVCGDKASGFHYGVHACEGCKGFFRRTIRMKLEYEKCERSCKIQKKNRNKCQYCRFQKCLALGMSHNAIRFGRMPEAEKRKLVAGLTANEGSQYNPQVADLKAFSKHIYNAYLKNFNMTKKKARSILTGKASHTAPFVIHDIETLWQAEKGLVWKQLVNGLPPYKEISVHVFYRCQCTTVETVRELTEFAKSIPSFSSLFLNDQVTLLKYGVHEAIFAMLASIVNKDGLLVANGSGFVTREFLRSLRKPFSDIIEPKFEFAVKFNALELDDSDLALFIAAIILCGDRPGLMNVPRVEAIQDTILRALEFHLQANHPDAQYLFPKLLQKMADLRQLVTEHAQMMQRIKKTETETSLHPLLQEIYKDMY

With `CC(=[OH+])/C=C(/C)[O-].CC(=[OH+])/C=C(/C)[O-].CC(=[OH+])/C=C(/C)[O-].[Al]`, the call in assay [1], in assay [2], in assay [3], in assay [4], in assay [5] and in [6] was inactive. Also, the compound was called inactive in [7], in [8], in [9], in assay [10], in assay [11] and in assay [12].

As to `Cc1cc(Cl)ccc1O[C@H](C)C(=O)O`, the outcome in [1], in assay [2], in [3], in [4], in assay [5] and in assay [6] was inactive. Moreover, the compound was classed as inactive in assay [7], in assay [8], in assay [9], in assay [10], in assay [11] and in assay [12]. The call in assay [13] was inactive.

`O=c1[nH]c(=O)[nH]c(=O)[nH]1`: the call in assay [1], in assay [14], in assay [3], in assay [4], in assay [5] and in assay [6] was inactive. Besides, the call in assay [7], in assay [8], in assay [9], in assay [10], in [11] and in [15] was inactive. Also, the outcome in assay [16], in [17], in assay [18], in [12] and in [13] was inactive.

For the compound `O=C(Nc1ccc2[nH]ccc2c1)c1cc2cc(F)ccc2n1Cc1cccc(F)c1`, the result in [1], in assay [14], in assay [3], in [4], in assay [5] and in [6] was inactive. Also, the compound was classed as inactive in assay [11] and in assay [13]. Moreover, the AC50 is 16.6 µM (active) in [7]; 7.2 µM (active) in assay [8]; 8.08 µM (active) in assay [9]; 8.59 µM (active) in assay [15]; 7.15 µM (active) in assay [16]; 11.1 µM (active) in assay [18].

On to `O=[N+]([O-])c1ccc2c3c(cccc13)CC2`, for which the outcome in assay [1], in assay [14], in assay [4], in [5], in assay [6] and in assay [7] was inactive. The result in assay [8], in assay [10], in [11], in assay [15] and in assay [18] was inactive. In addition, the figures for the AC50 in assay [9] and in [16] were 6.63 µM (active) and 20 µM (active), respectively.

As for `COc1cc2c(cc1OC)[C@@]13CCN4CC5=CCO[C@H]6CC(=O)N2[C@H]1[C@H]6[C@H]5C[C@H]43`, the compound was classed as inactive in [1], in assay [14], in [4], in assay [5], in [6] and in assay [7]. Moreover, the compound was classed as inactive in [8], in assay [9], in assay [10], in [11] and in assay [12].

On to `CCOP(=S)(OCC)SCSP(=S)(OCC)OCC`, for which the compound was classed as inactive in assay [1], in [2], in assay [3], in assay [4], in assay [5] and in assay [6]. In addition, the call in assay [7], in [8], in [9], in assay [11], in assay [15] and in assay [16] was inactive. Further, the result in assay [18] and in assay [19] was inactive.

In the case of `CN(C)N=O`, the result in [1], in assay [2], in [3], in assay [4], in assay [5] and in assay [6] was inactive. In addition, the result in [7], in [8], in assay [10], in [11], in assay [15] and in assay [16] was inactive. The result in assay [17], in assay [18], in [12] and in assay [19] was inactive.

As to `O=C/C=C/c1ccccc1`, the compound was classed as inactive in [1], in [14], in assay [3], in assay [4], in assay [5] and in assay [6]. Moreover, the compound was called inactive in assay [7], in assay [8], in assay [11] and in [12].
